Measurements taken from the supplement of paper PMC8728848.
Only a selection was taken, and the strongest signals are over-represented in it overall.

Legend:
Assay in all cases: glycan array binding signal (z-score within array); higher = stronger binding
Conditions in all cases: glycan notation: IUPAC condensed, linker removed
[1] = molecular target: Fuc(a1-2)Gal(b1-3)GlcNAc(b1-2)Man(a1-3)[Fuc(a1-2)Gal(b1-3)GlcNAc(b1-2)Man(a1-6)]Man(b1-4)GlcNAc(b1-4)GlcNAc
How it was run: (§1)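 Columns mapping to the same glycan were averaged after glycan names were converted to IUPAC-condensed notation. The data come from 3228 arrays in the Consortium for Functional Glycomics database, limited to those with an available protein sequence. Binding is reported as a within-array Z-score averaged across arrays of one protein sequence and across linkers.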

[2] = molecular target: Fuc(a1-2)Gal(b1-3)GlcNAc(b1-3)[Fuc(a1-3)[Gal(b1-4)]GlcNAc(b1-6)]Gal(b1-4)Glc
How it was run: as §1

[3] = molecular target: Fuc(a1-2)Gal(b1-3)[Fuc(a1-4)]GlcNAc
How it was run: as §1

[4] = molecular target: Fuc(a1-2)Gal(b1-4)GlcNAc(b1-2)[Fuc(a1-2)Gal(b1-4)GlcNAc(b1-4)]Man(a1-3)[Fuc(a1-2)Gal(b1-4)GlcNAc(b1-2)Man(a1-6)]Man(b1-4)GlcNAc(b1-4)GlcNAc
How it was run: as §1

[5] = molecular target: Fuc(a1-2)[Gal(a1-3)]Gal(b1-3)GlcNAc
How it was run: as §1

[6] = molecular target: Fuc(a1-2)[GalNAc(b1-3)]Gal
How it was run: as §1

[7] = molecular target: Fuc(a1-3)[Gal(b1-4)]GlcNAc(b1-3)GalNAc
How it was run: as §1

Gal(a1-3)Gal(b1-4)Glc = molecular target: Gal(a1-3)Gal(b1-4)Glc
How it was run: as §1

Gal(a1-3)Gal(b1-4)GlcNAc = molecular target: Gal(a1-3)Gal(b1-4)GlcNAc
How it was run: as §1

[8] = molecular target: Gal(a1-3)[Gal(a1-4)]Gal(b1-4)GlcNAc
How it was run: as §1

Gal(a1-4)Gal(b1-4)GlcNAc = molecular target: Gal(a1-4)Gal(b1-4)GlcNAc
How it was run: as §1

[9] = molecular target: Gal(b1-3)Gal(b1-4)GlcNAc(b1-2)Man(a1-3)[Gal(b1-3)Gal(b1-4)GlcNAc(b1-2)Man(a1-6)]Man(b1-4)GlcNAc(b1-4)GlcNAc
How it was run: as §1

[10] = molecular target: Gal(b1-3)GalNAc(b1-3)Gal(a1-4)Gal(b1-4)Glc
How it was run: as §1

Gal(b1-3)GlcNAc = molecular target: Gal(b1-3)GlcNAc
How it was run: as §1

[11] = molecular target: Gal(b1-3)GlcNAc(b1-3)Gal(b1-4)GlcNAc(b1-6)[Gal(b1-3)GlcNAc(b1-3)]Gal(b1-4)Glc
How it was run: as §1

[12] = molecular target: Gal(b1-3)[Fuc(a1-4)]GlcNAc
How it was run: as §1

[13] = molecular target: Gal(b1-3)[Fuc(a1-4)]GlcNAc(b1-2)Man(a1-3)[Gal(b1-3)[Fuc(a1-4)]GlcNAc(b1-2)Man(a1-6)]Man(b1-4)GlcNAc(b1-4)[Fuc(a1-6)]GlcNAc
How it was run: as §1

[14] = molecular target: Gal(b1-3)[Fuc(a1-4)]GlcNAc(b1-3)Gal(b1-4)GlcNAc
How it was run: as §1

Gal(b1-4)Gal = molecular target: Gal(b1-4)Gal
How it was run: as §1

[15] = molecular target: Gal(b1-4)GlcNAc(b1-3)Gal(b1-3)GlcNAc
How it was run: as §1

[16] = molecular target: Gal(b1-4)GlcNAc(b1-3)Gal(b1-4)[Fuc(a1-3)]GlcNAc(b1-3)Gal(b1-4)[Fuc(a1-3)]GlcNAc
How it was run: as §1

[17] = molecular target: Gal(b1-4)GlcNAc(b1-3)[GlcNAc(b1-6)]Gal(b1-4)GlcNAc
How it was run: as §1

Gal3S(b1-3)GalNAc = molecular target: Gal3S(b1-3)GalNAc
How it was run: as §1

Gal3S(b1-4)GlcNAc6S = molecular target: Gal3S(b1-4)GlcNAc6S
How it was run: as §1

Gal3S6S(b1-4)GlcNAc6S = molecular target: Gal3S6S(b1-4)GlcNAc6S
How it was run: as §1

Gal6S(b1-3)GlcNAc6S = molecular target: Gal6S(b1-3)GlcNAc6S
How it was run: as §1

Gal6S(b1-4)GlcNAc = molecular target: Gal6S(b1-4)GlcNAc
How it was run: as §1

[18] = molecular target: GalNAc(b1-3)Gal(a1-4)Gal(b1-4)GlcNAc
How it was run: as §1

Glc(a1-4)Glc = molecular target: Glc(a1-4)Glc
How it was run: as §1

Glc(b1-4)Glc = molecular target: Glc(b1-4)Glc
How it was run: as §1

GlcA(b1-3)GlcNAc = molecular target: GlcA(b1-3)GlcNAc
How it was run: as §1

[19] = molecular target: GlcNAc(b1-2)Man(a1-3)[GlcNAc(b1-2)Man(a1-6)]Man(b1-4)GlcNAc(b1-4)[Fuc(a1-6)]GlcNAc
How it was run: as §1

[20] = molecular target: GlcNAc(b1-2)[GlcNAc(b1-4)]Man(a1-3)[GlcNAc(b1-4)][GlcNAc(b1-2)Man(a1-6)]Man(b1-4)GlcNAc(b1-4)GlcNAc
How it was run: as §1

[21] = molecular target: GlcNAc(b1-2)[GlcNAc(b1-6)]Man(a1-6)[GlcNAc(b1-2)Man(a1-3)][GlcNAc(b1-4)]Man(b1-4)GlcNAc(b1-4)GlcNAc
How it was run: as §1

[22] = molecular target: GlcNAc(b1-4)GlcNAc(b1-4)GlcNAc
How it was run: as §1

[23] = molecular target: GlcNAc(b1-4)[GlcNAc(b1-6)]GalNAc
How it was run: as §1

Kdn(a2-3)Gal(b1-3)GalNAc = molecular target: Kdn(a2-3)Gal(b1-3)GalNAc
How it was run: as §1

Kdn(a2-3)Gal(b1-4)GlcNAc = molecular target: Kdn(a2-3)Gal(b1-4)GlcNAc
How it was run: as §1

Kdn(a2-6)Gal(b1-4)GlcNAc = molecular target: Kdn(a2-6)Gal(b1-4)GlcNAc
How it was run: as §1

[24] = molecular target: Neu5Ac(a2-3)Gal(b1-3)GalNAc(b1-4)[Neu5Ac(a2-8)Neu5Ac(a2-3)]Gal(b1-4)Glc
How it was run: as §1

[25] = molecular target: Neu5Ac(a2-3)Gal(b1-3)GlcNAc(b1-3)GalNAc
How it was run: as §1

Neu5Ac(a2-3)GalNAc = molecular target: Neu5Ac(a2-3)GalNAc
How it was run: as §1

Neu5Ac(a2-6)Gal = molecular target: Neu5Ac(a2-6)Gal
How it was run: as §1

[26] = molecular target: Neu5Ac(a2-6)Gal(b1-4)GlcNAc(b1-2)Man(a1-3)[Man(a1-6)]Man(b1-4)GlcNAc(b1-4)GlcNAc
How it was run: as §1

[27] = molecular target: Neu5Ac(a2-6)Gal(b1-4)GlcNAc6S
How it was run: as §1

[28] = molecular target: Neu5Ac(a2-6)GalNAc(b1-4)GlcNAc
How it was run: as §1

Neu5Ac(a2-8)Neu5Ac = molecular target: Neu5Ac(a2-8)Neu5Ac
How it was run: as §1

[29] = molecular target: Neu5Gc(a2-6)Gal(b1-4)GlcNAc
How it was run: as §1

[30] = molecular target: Neu5Gc(b2-6)Gal(b1-4)GlcNAc
How it was run: as §1

B1: SEX4 (Arabidopsis thaliana), Q944A8 (protein)
chain: TQAMGAVLTYRHELGMNYNFIRPDLIVGSCLQTPEDVDKLRKIGVKTIFCLQQDPDLEYFGVDISSIQAYAKKYSDIQHIRCEIRDFDAFDLRMRLPAVVGTLYKAVKRNGGVTYVHCTAGMGRAPAVALTYMFWVQGYKLMEAHKLLMSKRSCFPKLDAIRNATIDILTGLKRKTVTLTLKDKGFSRVEISGLDIGWGQRIPLTLGKGTGFWILKRELPEGQFEYKYIIDGEWTHNEAEPFIGPNKDGHTNNYAKVVDDPTSVDGTTRERLSSEDPELLEEERSKLIQFLETCSEAEV
glycan array binding signal (z-score) [1]: -0.14
glycan array binding signal (z-score) [2]: -0.488
glycan array binding signal (z-score) [3]: -0.43
glycan array binding signal (z-score) [4]: 3.41
glycan array binding signal (z-score) [5]: -0.101
glycan array binding signal (z-score) [6]: -0.555
glycan array binding signal (z-score) [7]: 2.34
glycan array binding signal (z-score) (Gal(a1-3)Gal(b1-4)Glc): -0.237
glycan array binding signal (z-score) (Gal(a1-3)Gal(b1-4)GlcNAc): 0.108
glycan array binding signal (z-score) [8]: -0.539
glycan array binding signal (z-score) (Gal(a1-4)Gal(b1-4)GlcNAc): -0.482
glycan array binding signal (z-score) [9]: -0.329
glycan array binding signal (z-score) [10]: -0.231
glycan array binding signal (z-score) (Gal(b1-3)GlcNAc): -0.554
glycan array binding signal (z-score) [11]: -0.273
glycan array binding signal (z-score) [12]: -0.398
glycan array binding signal (z-score) [13]: -0.406
glycan array binding signal (z-score) [14]: 0.013
glycan array binding signal (z-score) (Gal(b1-4)Gal): -0.4
glycan array binding signal (z-score) [15]: -0.483
glycan array binding signal (z-score) [16]: -0.35
glycan array binding signal (z-score) [17]: -0.354
glycan array binding signal (z-score) (Gal3S(b1-3)GalNAc): -0.502
glycan array binding signal (z-score) (Gal3S(b1-4)GlcNAc6S): 0.229
glycan array binding signal (z-score) (Gal3S6S(b1-4)GlcNAc6S): 2.76
glycan array binding signal (z-score) (Gal6S(b1-3)GlcNAc6S): 1.27
glycan array binding signal (z-score) (Gal6S(b1-4)GlcNAc): 0.104
glycan array binding signal (z-score) [18]: -0.406
glycan array binding signal (z-score) (Glc(a1-4)Glc): -0.393
glycan array binding signal (z-score) (Glc(b1-4)Glc): -0.561
glycan array binding signal (z-score) (GlcA(b1-3)GlcNAc): 16
glycan array binding signal (z-score) [19]: 3.1
glycan array binding signal (z-score) [20]: 0.008
glycan array binding signal (z-score) [21]: -0.06
glycan array binding signal (z-score) [22]: -0.388
glycan array binding signal (z-score) [23]: -0.489
glycan array binding signal (z-score) (Kdn(a2-3)Gal(b1-3)GalNAc): 0.126
glycan array binding signal (z-score) (Kdn(a2-3)Gal(b1-4)GlcNAc): 0.514
glycan array binding signal (z-score) (Kdn(a2-6)Gal(b1-4)GlcNAc): -0.36
glycan array binding signal (z-score) [24]: 0.161
glycan array binding signal (z-score) [25]: 2.39
glycan array binding signal (z-score) (Neu5Ac(a2-3)GalNAc): -0.529
glycan array binding signal (z-score) (Neu5Ac(a2-6)Gal): -0.496
glycan array binding signal (z-score) [26]: 2.32
glycan array binding signal (z-score) [27]: 2.46
glycan array binding signal (z-score) [28]: -0.017
glycan array binding signal (z-score) (Neu5Ac(a2-8)Neu5Ac): -0.065
glycan array binding signal (z-score) [29]: 0.489
glycan array binding signal (z-score) [30]: -0.09
